# Records with an inconclusive call do not appear. Active and inactive are the calls of the source. Calls follow the shape of the dose curve; as a rule, active = well fitted inhibition curve with a large enough effect; inconclusive = small, poorly fitted or top-dose-only effect; inactive = flat fitted curve, though single readings scatter.
# Experiment: Confirmatory screen GU Rhodamine qHTS for Zika virus inhibitors qHTS (AID 1347157); also: nearly all actives have a fitted effect of over 70% in size
# Conditions: purified enzyme assay, Rhodamine110 substrate fluorescence, 15 min; series mostly up to 114 µM
# Text: Avindra Nath, Ph.D., National Institute of Neurological Disorders and Stroke (NINDS), Bethesda, MD
# Radhakrishnan Padmanabhan, Ph.D., Georgetown University (GU), Washington D.C.
# Zika Virus causes congenital defects, including microcephaly and is associated with Guillain-Barre syndrome, eningoencephalitis and myelitis in infected adult. […] Using a target-based approach, we hope to establish a screening paradigm to uncover novel, cell-active NS2B-NS3 protease (Zika Virus) specific inhibitors from NCATS' collection of small molecules using qHTS.
# Four assay panel was created to identify potential Zika Virus inhibitors. Namely, (1) GU unlinked NS2B-NS3 AMC tagged protease qHTS, (2) GU unlinked NS2B-NS3 Rhodamine tagged protease qHTS, (3) NINDS linked NS2B-NS3 AMC tagged protease qHTS, (4) NINDS linked NS2B-NS3 Rhodamine tagged protease qHTS. Active compounds were re-acquired and re-screened to confirm inhibition. Inhibitors were further screened against various confirmatory and counterscreens in dose response format.
# Early Translation Branch (ETB)
# National Center for Advancing Translational Sciences (NCATS), Rockville, MD
# National Institute of Health (NIH), Bethesda, Maryland
# Padmanabhan lab provided the NS2B hydrophilic domain and NS3 protease domain in a noncovalent complex used for the unlinked assay. Control compound aprotinin is obtained from Thermo Scientific (#78432; Waltham, Massachusetts). Rhodamine110 substrate ([N-Cbz]-Nle-Lys-Arg-Arg-Rhod110-Arg-Arg-Lys-Nle-[N-Cbz]) was purchased from either Genscript or Bachem.
# 1536-well Protease (Rhodamine110 Substrate) Assay:
# Briefly, 3 microL of enzyme (25 nM final concentration), in assay buffer (10 mM Tris-HCl pH 8.0 with 0.01% Tween 20) were dispensed into a 1,536-well solid-bottom black plate (Greiner Bio One, Monroe, NC). Twenty-three nL of compounds (final concentration range 7.28 nM to 114 microM) or control Aprotinin (final concentration range 3.47 nM to 114 microM) were transferred via Wako Pin-tool (Wako Automation, Richmond, VA). Samples were incubated (room temperature, protected from light) for 15 minutes followed by a 1 microL Rhodamine110 substrate addition (1.5 microM final concentration). Plates were then immediately read on a ViewLux High-throughput CCD imager (PerkinElmer, Waltham, MA) equipped with FITC fluorescence optics (480(20) nm excitation, 540(25) nm emission), then incubated (room temperature, protected from light) for 15 minutes (~15% conversion). The change in fluorescence intensity over the 15-minute reaction period was normalized against no-inhibitor and no-enzyme controls and the resulting percent inhibition data were fitted to a 4-parameter Hill equation. Aprotinin was used as intraplate control.
# Potency is read from the fitted curve at half-maximal effect.
row,Structure (SMILES),Potency
1,COc1ccc(C(=O)n2c(C)c(Cc3cccc(O[C@@H](C)C(=O)O)c3)c3cc(OC(F)(F)F)ccc32)cc1,2.78 µM (active)
2,CC1(C)CC[C@]2(C(=O)O)CC[C@]3(C)C(=CCC4[C@@]5(C)C[C@@H](O)[C@H](O)C(C)(C)C5CC[C@]43C)C2C1 (stereo partly specified),8.57 µM (active)
3,COc1ccc(C(=O)C2CCN(CC(=O)N(Cc3nc4c(c(=O)[nH]3)COCC4)CC3CC3)CC2)cc1,inactive
4,O=C(N/N=C/c1ccc(O)c(O)c1)c1cc2ccccc2cc1O,2.32 µM (active)
5,COc1cc(Nc2nc3ccccc3nc2NS(=O)(=O)c2ccc(NC(=O)c3ccc(OC)c(C)c3)cc2)cc(OC)c1,3.12 µM (active)
6,O=C(O)Cc1ccc2oc(-c3ccc(NC(=O)/C=C/c4ccc(Br)cc4)c(F)c3)nc2c1,3.12 µM (active)
7,N#CC(c1ccnc(OCc2ccc(CN3CCOCC3)cc2)n1)c1nc2ccccc2s1 (stereo unspecified),31.2 µM (active)
8,O=C(O)/C=C/c1ccc(-c2ccc(O)c(C34CC5CC(CC(C5)C3)C4)c2)cc1,1.11 µM (active)
9,CC1(C)CC2=C3C=CC4C5(C)CCC(O)C(C)(C)C5CCC4(C)C3(C)CCC2(C)C(O)C1 (stereo unspecified),13.6 µM (active)
10,OC/C=C/C=C/[C@H]1Cc2cc(O)cc(O)c2O1,22.1 µM (active)
11,C#CCN(Cc1cc2c(=O)[nH]c(C)nc2cc1Br)c1ccc(C(=O)NCc2cccnc2)cc1,44.1 µM (active)
12,CC1=C(C(=O)OCc2ccccc2)C(c2ccc(-c3ccccc3)cc2)NC(=O)N1CCCCCC(=O)O (stereo unspecified),2.48 µM (active)
13,CC1(C)CCC(C)(C)c2cc(C3(c4ccc(C(=O)O)cc4)OCCO3)ccc21,12.4 µM (active)
14,COc1ccc(Cl)c(Nc2nc3ccccc3nc2NS(=O)(=O)c2cccc(NC(=O)C(C)(C)N)c2)c1,5.55 µM (active)
15,O=C(Nc1ccc(S(=O)(=O)Nc2nccs2)cc1)C(c1ccccc1)c1ccccc1,6.98 µM (active)
16,CCCCCCOc1cc2c(cc1N(C)c1ncc(C(=O)O)cn1)C(C)(C)CCC2(C)C,6.98 µM (active)
17,O=S(=O)(c1ccccc1)c1cnc2c(N3CCNCC3)cccc2c1,inactive
18,CC(C)c1cccc2c(-c3ccccc3)cc(-c3ccc(-c4ccc(C(=O)O)cc4)[nH]3)nc12,1.97 µM (active)
19,CCc1c(-c2ccccc2)c(-c2ccccc2)nn1-c1ccccc1-c1cccc(OCC(=O)O)c1,3.12 µM (active)
20,CC(C)(C)Nc1nc2cc(Cl)c(Cl)cc2nc1S(C)(=O)=O,inactive
21,C=CC/C=C\C/C=C\CCCCCCCc1cccc(O)c1C(=O)O,4.32 µM (active)

# From PubChem BioAssay (NCATS)
